CHX counter: counter-screen for Shiga toxin inhibitors: cycloheximide protein synthesis inhibition. cell reporter, cycloheximide protein synthesis inhibition counterscreen. max response, %. actives 12% (n = 300,000). AID 2314; in the data active = max response mostly above about 13%, no sharp cut-off; inactive = mostly below about 14%; note: read at 38.3 µM for the half of the compounds with a filed dose; 0% is about no effect
SARS PLpro yeast: SARS-CoV PLP inhibition in yeast. actives 0.19% (n = 330,000). S. cerevisiae expressing SARS-CoV PLpro, growth rescue. Potency, µM (series often up to 32.9 µM), for inactives: top-dose activity, positive = growth rescue, actives largely listed as activators; note: potency is the fitted concentration of half-maximal effect; 0% is about no effect; nearly all actives have a fitted effect of over 55% in size
Shiga toxin inh: inhibitors of Shiga toxin in Vero cells; Vero cells, Shiga toxin protein synthesis inhibition reporter; inhibition, % at 38.7 µM; actives 9.2% (n = 290,000); in the data active = inhibition mostly above about 28%, no sharp cut-off; inactive = mostly below about 43%; note: 0% is about no effect
Tb PYK inh: blocks Trypanosoma brucei pyruvate kinase | TbPYK enzyme, Kinase-Glo Plus ATP luminescence, 45 min | actives 0.12% (n = 410,000) | AID 624173 | Potency, µM (titrated, usually from 76.8 µM), for the others: at the highest dose activity, negative = inhibition, actives largely listed as inhibitors | Q57TT1; active = well fitted curve in the direction sought with a large enough effect; inconclusive = small, poorly fitted or top-dose-only effect, or another doubt; inactive = no such curve, though single readings can be large; an effect the other way counts as inactive or inconclusive; note: potency is the fitted concentration of half-maximal effect; % is set by controls: 0 for no effect and ±100 for the full control effect; nearly all actives have a fitted effect of over 50% in size
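T. brucei PYK with substrate was exposed to pin-transferred compounds across a concentration series, then started with 130 uM ADP (final). After 45 min at room temperature, Kinase-Glo Plus luminescence was read, normalized and curve-fitted.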
NS1 function inh: inhibitors of influenza NS1 protein function | Potency, µM (highest dose often 46.1 µM), inactives show at the highest dose activity, positive = more growth | AID 2326 | actives 0.4% (n = 270,000); note: potency is the fitted concentration of half-maximal effect; actives are rising curves; nearly all actives have a fitted effect of over 50% in size
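Growth recovery, yeast-based: influenza A NS1 expressed in S. cerevisiae causes slow growth, and suppressors are detected by OD600. The parent strain without NS1 is used as positive control.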
LmPK inhibitor: LmPK (Leishmania mexicana) enzyme inhibition. Q27686. purified LmPK, Kinase-Glo ATP luminescence, 1 h. Potency, µM (doses to about 57.5 µM), without a hit: top-dose activity change, negative = inhibition, actives largely listed as inhibitors. actives 0.37% (n = 290,000); active = well fitted curve in the direction sought with a large enough effect; inconclusive = small, poorly fitted or top-dose-only effect, or another doubt; inactive = no such curve, though single readings can be large; an effect the other way counts as inactive or inconclusive; note: potency is the fitted concentration of half-maximal effect; % is set by controls: 0 for no effect and ±100 for the full control effect
Target sequence (Q27686 whole entry, looked up): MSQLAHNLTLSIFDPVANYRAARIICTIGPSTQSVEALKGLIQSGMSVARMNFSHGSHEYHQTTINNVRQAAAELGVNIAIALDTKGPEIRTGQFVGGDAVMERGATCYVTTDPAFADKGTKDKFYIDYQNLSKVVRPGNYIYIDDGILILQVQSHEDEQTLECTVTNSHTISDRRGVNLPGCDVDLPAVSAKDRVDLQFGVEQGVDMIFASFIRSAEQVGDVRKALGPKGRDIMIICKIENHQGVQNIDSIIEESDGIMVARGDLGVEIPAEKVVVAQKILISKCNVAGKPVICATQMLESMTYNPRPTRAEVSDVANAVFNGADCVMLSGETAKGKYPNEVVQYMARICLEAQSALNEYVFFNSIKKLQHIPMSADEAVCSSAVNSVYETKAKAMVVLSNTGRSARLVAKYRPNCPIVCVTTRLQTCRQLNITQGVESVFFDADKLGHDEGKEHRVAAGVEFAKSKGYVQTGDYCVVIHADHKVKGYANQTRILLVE
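Purified LmPK (0.1 nM) converted ADP (0.1 mM) to ATP with PEP (0.5 mM) in imidazole buffer pH 7.2 with KCl and MgCl2, 1 h at room temperature. ATP was read by Kinase-Glo luminescence; data normalized to uninhibited and no-enzyme controls.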
Active calls of the source: *; ? = inconclusive; . = not tested or not shown; [ ] = another dose, or the depositor's remark. The sample as a whole holds a higher share of hits than the screen did. Unless noted, calls come from the whole dose curve.

SMILES | CHX counter | SARS PLpro yeast | Shiga toxin inh | Tb PYK inh | NS1 function inh | LmPK inhibitor
COc1ccc(NC(=O)[C@@H](NS(=O)(=O)c2cccc(Cl)c2)C(C)C)cc1S(=O)(=O)N1CCOCC1 | . | 1.1% | . | -1.1% | . | .
Nc1nc2ccccc2n1/N=C/c1ccc2c(c1)OCO2 | 31.9* | 0.7% | 91.4* | 8.4% | ? | -25.3%
Cc1ccc(C(=O)NC2CCCC2)s1 | 11.2* | -1.0% | 53.0 | 2.9% | -1.8% | -3.3%
Cc1noc(C)c1CSc1nc2ccccc2s1 | 17.8 | -5.8% | 39.3 | -2.4% | -15.3% | -3.5%
COc1cc2c(cc1OC)C(c1ccccc1[N+](=O)[O-])N(C(C)=O)CC2 (centres undefined) | -1.2 | 1.0% | . | -1.5% | 2.6% | 6.4%
Cc1ccc(-n2nc(-c3ccc(F)cc3)c3cnc4cc5c(cc4c32)OCO5)cc1C | . | . | . | -3.1% | . | .
N#C/C(=C(/O)COC(=O)Cc1c[nH]c2ccccc12)c1nc2ccccc2[nH]1 | 14.1* | 3.6% | 65.5* | -1.0% | 3.7% | 4.8%
Cc1ccc2c(c1)c(N=Nc1cccc(C(=O)O)c1)c(O)n2C | 15.5* | 3.8% | 59.9* | -1.5% | . | 8.5%
Cc1ccc(C2=Nc3ccccc3NC(C)(c3ccc(C)o3)C2)o1 (centres undefined) | 59.6* | -2.7% | 82.1* | -5.1% | -6.2% | -3.6%
COc1ccc([C@H]2CC(=O)C=C(c3ccc(F)cc3OCc3ccccc3)C2)cc1OC | . | -5.9% | . | -7.8% | . | .
CCN(C(=O)CSc1nnc(-c2ccccc2Cl)n1N)c1c(N)n(Cc2ccccc2)c(=O)[nH]c1=O | . | . | . | 1.2% | . | .
OCCN1CCN(c2ncnc3c2ncn3[C@H]2CN(Cc3cccnc3)C[C@@H](CO)O2)CC1 | . | . | . | 0.9% | . | .
Cc1ccc(S(=O)(=O)N2CCCCC2)cc1C(=O)N1CCCCCC1 | . | 0.8% | . | 6.0% | . | .
COc1ccc(S(=O)(=O)NCCc2csc(-c3ccc(F)cc3)n2)cc1F | . | . | . | -5.9% | . | .
COc1ccc(-c2nnc(SCC(=O)NC3CC3)o2)cc1 | . | 10.3% | . | 0.0% | . | .
CC(C)(C)c1ccc(S(=O)(=O)/C=C/C#N)cc1 | . | . | . | . | -35.7% | .
Cc1cccc(-n2ccnc2SCC(=O)Nc2nccs2)c1 | 29.0* | 5.2% | 57.6 | -1.7% | -23.8% | 2.4%
O=C(COc1ccccc1)NCC1CCCO1 (centres undefined) | -0.8 | -5.0% | 19.5 | 0.5% | -15.0% | -1.6%
CCn1cc(S(=O)(=O)NCCc2ccccc2OC)cn1 | -1.6 | 1.5% | 14.9 | -11.0% | 6.1% | -2.5%
Cc1ccc(CSCCC(=O)NCCC2=CCCCC2)cc1 | 23.2* | -29.8% | 21.1 | -16.7% | -14.5% | 3.3%
N=C(N)SCc1nc2ccccc2c(=O)n1-c1ccccc1 | 44.7* | 2.6% | 67.9* | -9.8% | 8.6% | -15.4%
COc1ccc(-c2cn(CCCOCc3ccccc3)nn2)cc1 | 16.4* | -14.2% | 24.7* | 1.8% | -31.6% | 9.5%
O=c1ncn2nc(Sc3ccc(F)cc3F)ccc2c1-c1c(Cl)cccc1Cl | . | . | . | -4.4% | . | .
CC1CCN(c2ccc(NC(=S)NC(=O)c3ccco3)cc2)CC1 | 19.0* | 1.8% | 72.3* | -2.5% | -14.0% | 5.2%
Cc1ccc(C)c(N=Nc2ccc(O)c3ncccc23)c1 | 42.9* | ? | 151.0* | -1.9% | . | -0.3%
SMILES | CHX counter | SARS PLpro yeast | Shiga toxin inh | Tb PYK inh | NS1 function inh | LmPK inhibitor
Fc1ccc(N2Cc3ccsc3C=N2)cc1 | 25.1* | -0.3% | 63.1* | 0.9% | . | -8.6%
CN1CCN(C(CNC(=O)Nc2ccc(Cl)cc2)c2ccc(F)cc2)CC1 (centres undefined) | 15.4 | -3.6% | 7.8 | -2.4% | -12.1% | -1.2%
CNC(=O)c1cc(C(=O)c2ccc(Cl)cc2)c[nH]1 | 24.1* | -3.6% | 56.0* | -4.2% | -0.3% | -2.7%
Cc1c(OCc2ccc([N+](=O)[O-])cc2)ccc2c3c(c(=O)oc12)CCC3 | 30.8* | -6.9% | 28.7 | 2.4% | 13.5% | 0.7%
Cc1ccc(-c2csc(N/N=C/c3ccco3)n2)c(C)c1 | 46.2* | 19.9% | 62.5* | -10.4% | 9.5% | -1.3%
C/C(=C1/C(=O)N(c2ccc([N+](=O)[O-])cc2)N=C1c1ccccc1)N(C)C | 24.5* | -1.9% | 33.1 | . | 13.1% | 2.0%
C#CCSc1nnc(-c2ccc([N+](=O)[O-])cc2)o1 | 23.2* | -1.3% | 57.8* | -1.3% | . | 1.4%
CC12CCC(C/C1=N/NC(=O)Nc1ccccc1)C2(C)C (centres undefined) | 9.5 | 5.6% | 19.7 | 6.0% | . | 5.1%
CCc1ccc(S(=O)(=O)NCc2ccc(C(=O)NCCN(Cc3ccccc3)C(C)C)cc2)cc1 | . | . | . | 0.6% | . | .
COc1cccc(/C=N/NC(=S)Nc2cccc(C(=O)O)c2)c1 | 36.5* | -0.1% | 95.4* | -1.3% | . | 0.1%
Cc1ccc(C(=O)c2cn(Cc3cccc(F)c3)c3nc(C)ccc3c2=O)cc1 | . | . | . | 3.1% | . | .
O=S(=O)(c1ccc(SCCOc2cccc(Br)c2)nc1)N1CCCC1 | . | 3.8% | . | -3.7% | . | .
N/C(CN1CCCC1=O)=N\OC(=O)c1ccc(Cl)cc1 | 15.3* | 2.1% | -4.0 | 5.0% | 25.0% | -0.9%
S=c1[nH]nc(CSc2nc3ccccc3s2)n1C1CCCCC1 | 0.9 | -23.2% | 26.9 | ? | 15.1% | 11.2µM*
Cc1nc2c(-c3ccccc3)c[nH]n2c(=O)c1Cc1ccccc1 | 61.6* | -4.6% | 121.1* | 3.1% | . | -0.1%[11.5 µM]
O=C(NNC(=O)c1ccccc1Br)c1ccc2nc[nH]c2c1 | 5.5 | 1.0% | 1.9 | 4.3% | 14.5% | -1.3%
COc1ccccc1C=NNC(=O)NN=Cc1ccccc1OC | . | . | . | 0.3% | . | .
C(=C\c1ccncc1)/c1ccccc1 | 36.0* | -1.8% | 33.6 | -2.7% | -2.1% | -22.2%
COc1cccc(-c2csc(NC3OC(=O)c4c3ccc(OC)c4OC)n2)c1 (centres undefined) | 46.1* | -2.6% | 41.5 | -4.8% | -9.3% | 4.4%
CCN1C(=O)c2cccc3c(NS(=O)(=O)c4ccc(NC(C)=O)cc4)ccc1c23 | 7.6 | 10.6% | -7.8 | -8.3% | -9.6% | 4.5%
O=C(c1ccccc1)n1ccc(-c2cnc(-c3ccccc3)s2)n1 | 39.9* | -22.5% | 97.3* | -7.7% | -113.7% | 1.5%
CC(C)(C)c1ccc(C(=O)NCCCNC(=O)c2ccccn2)cc1 | 10.5 | -2.4% | 41.7* | 5.3% | -16.3% | 8.6%
CCOC(=O)/C(C#N)=C(C)/C=C1\Sc2ccccc2N1CC | 13.5 | 0.9% | -5.6 | 2.1% | 4.2% | 1.7%
COc1ccc(NC(=O)Nc2ccc3c(c2)CCC3)cc1OC | 17.4* | -0.6% | 55.8 | -4.0% | 5.1% | 4.6%
O=C(OCC(=O)c1c[nH]c2ccccc12)c1ccc([N+](=O)[O-])s1 | 24.4* | -5.6% | 18.8 | -7.5% | -56.2% | 0.6%
CCc1ccc(NC(=S)Nc2cc(C(=O)O)ccc2N2CC3CC(C2)c2cccc(=O)n2C3)cc1 (centres undefined) | 35.5 | 14.9% | 70.0* | -1.0% | . | 1.8%[11.5 µM]
Cc1ccc(-n2nc(C)c(NC(=O)CCl)c2C)cc1 | -1.0 | ? | 9.7 | -7.5% | -4.7% | 5.2%

Screens (PubChem)
